# According to PubChem BioAssay (NCATS):
# Results filed as inconclusive are left out. A number with no mark means an inactive call. Calls of active or inactive are those of the source. Calls follow the shape of the dose curve; as a rule, active = well fitted cell-killing curve with a large enough effect; inconclusive = small, poorly fitted or top-dose-only effect, or effect the other way; inactive = no such curve, though single readings can be large or run the other way.
# Experiment: Viability qHTS for spleen associated tyrosine kinase inhibitor (SYKi) drug resistant MV4-11 cells (AID 1963824); also: nearly all actives have a fitted effect of over 35% in size
# Settings: SYKi-resistant MV4-11 viability, CellTiter-Glo, 72 h; series mostly up to 45 µM; viability, % of control: at the top concentration
# Procedure, shortened: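 SYK inhibitor-resistant MV4-11 AML cells, 500 per well, added to predispensed compounds and incubated 72 hr at 37 C, 5% CO2. Viability measured by CellTiter-Glo luminescence after 10 min at room temperature.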
# Potency is read from the fitted curve at half-maximal effect.
SMILES,"viability, % of control",Potency
COc1cc(/C=C/C(=O)OC2[C@H](O)CC(O)(C(=O)O)C[C@H]2O)ccc1O (some centres undefined),97.3%,
C=C(C(=O)O)[C@@H]1CC[C@@]2(C)CC[C@@H](O)C(=C)C2C1 (some centres undefined),71.6%,
OC[C@H]1O[C@@H](OC(CCCCc2ccc(O)cc2)CCc2ccc(O)cc2)[C@H](O)[C@@H](O)[C@@H]1O (some centres undefined),38.7% [at 17.3 µM],
C=C1CC2C(C)(CCC(=O)O)C(C(C)(C)O)CCC2(C)C2C(=O)OC(C)(C(=O)OC)C(=O)C12C (centres undefined),77.9% [at 17.3 µM],
C=C1C(=O)OC2CC(C)=C(C(C)CCCOC(C)=O)C(OC(=O)CC(C)CC)C12 (centres undefined),,2.52 µM (active)
CC1=CC(=O)CC(C)(C)[C@@]1(O)CC[C@@H](C)O[C@@H]1O[C@H](CO)[C@@H](O)[C@H](O)[C@H]1O,83%,
COC1CC(OC2CCC3(C)C(=CCC4C3CCC3(C)C(C(C)O)CCC43O)C2)OC(C)C1OC1OC(C)C(OC2OC(COC3OC(COC4OC(CO)C(O)C(O)C4O)C(O)C(O)C3O)C(O)C(O)C2O)C(OC)C1O (centres undefined),97.1% [at 9.25 µM],
Cc1cc(C)c2nc(-c3ccccn3)cc(C(=O)Nc3ccc(S(=O)(=O)Nc4onc(C)c4C)cc3)c2c1,,25.9 µM (active)
O=C(O)CCc1c(C(=O)O)[nH]c2cc(Cl)cc(Cl)c12,78% [at 17.3 µM],
